From PubChem BioAssay AID602310 (National Center for Advancing Translational Sciences (NCATS), 2012)
About 310 (0.076%) of roughly 410,000 compounds were called active. About 2% were inconclusive and are not listed. Calls follow the shape of the dose curve; as a rule, active = well fitted curve in the direction sought with a large enough effect; inconclusive = small, poorly fitted or top-dose-only effect; inactive = flat fitted curve, though single readings scatter. The sample as a whole holds a higher share of actives than the screen did.

biological target: DNA dC->dU-editing enzyme APOBEC-3G (Homo sapiens) (UniProt Q9HC16); test: qHTS for Inhibitors of Vif-A3G Interactions: qHTS; conditions: HeLa A3G-eYFP + Vif (tagged APOBEC3G with the HIV-1 protein that degrades it), YFP fluorescence, overnight; series mostly up to 46.1 µM; activity, negative = active: at the top concentration;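 also: hits raise eYFP signal because A3G escapes Vif-driven loss; nearly all actives have a fitted effect of over 60% in size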
Excerpt: The recent discovery and characterization of host restriction factors, which provide a potent defense to invading retroviruses, has provided new targets for antiviral drug development. APOBEC3G (A3G) and APOBEC3F (A3F) are potent cytidine deaminases that block HIV-1 replication; HIV-1 expresses the Vif protein, which counteracts A3G and A3F by binding to them and inducing their proteasomal degradation. The Vif-A3G and Vif-A3F interactions provide two potential targets for development of small molecules which can interfere with the ability of Vif to degrade A3G or A3F. […] To identify inhibitors that can interfere with Vif mediated degradation of A3G and A3F, we have developed Hela cell lines that stably express A3G or A3F tagged with eYFP at the C-terminal end (A3G-eYFP or A3F-eYFP, respectively) and Vif. In the absence of an inhibitor, Vif induces degradation of A3G-eYFP and A3F-eYFP, and the cells are not fluorescent. In the presence of an inhibitor, it is expected that Vif will be unable to degrade A3G-eYFP and/or A3F-eYFP, resulting in an increase in yellow fluorescence. In this assays Vif A3G was screened against the Molecular Library Small Molecule Repository (MLSMR). NIH Chemical Genomics Center [NCGC] NIH Molecular Libraries Probe Centers Network [MLPCN] MLPCN Grant: MH093245 Assay Submitter (PI): Vinay Pathak, National Cancer Institute
5 uL of 700 cells/well of A3G-YFP cells are dispensed into black, clear bottom plates. The plates are incubated overnight at 37 deg C. 23 nL of compounds are added by pintool. The plates are incubated overnight at 37 deg C and then read on the TTP Acumen (Ex 488/ Em 500-530).
% is scaled to controls: 0 for no effect and ±100 for the full control effect.

Sequence of DNA dC->dU-editing enzyme APOBEC-3G (Homo sapiens) (Q9HC16 whole entry, looked up): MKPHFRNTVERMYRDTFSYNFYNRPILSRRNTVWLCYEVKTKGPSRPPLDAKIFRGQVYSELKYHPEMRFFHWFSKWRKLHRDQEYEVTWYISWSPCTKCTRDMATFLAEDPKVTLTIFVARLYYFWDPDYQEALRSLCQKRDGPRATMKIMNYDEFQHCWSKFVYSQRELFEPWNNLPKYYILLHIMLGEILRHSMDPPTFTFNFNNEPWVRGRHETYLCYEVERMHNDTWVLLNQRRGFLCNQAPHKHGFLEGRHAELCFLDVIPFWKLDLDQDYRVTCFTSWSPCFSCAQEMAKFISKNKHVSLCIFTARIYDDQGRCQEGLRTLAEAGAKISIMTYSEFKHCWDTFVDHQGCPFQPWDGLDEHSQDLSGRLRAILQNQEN

activity, negative = active, inactive:
COc1ccc(-c2[nH]c3c(c2-c2c(-n4cccc4)n(C)c(=O)n(C)c2=O)c(=O)n(C)c(=O)n3C)cc1 4.14%, Cn1nnnc1SCCNCc1ccc(Cl)c(Cl)c1 -0.946%, CC1(C)CC(=O)c2cc(C(=O)NCc3ccccc3)c(=O)[nH]c2C1 -3.12%, Cc1cccc(NC(=O)c2nnn(CC(=O)Nc3ccc(C(C)C)cc3)c2N)c1C 3.32%, O=[N+]([O-])c1ccc(/C=C/c2ccc3cccnc3c2)cc1 -2.68%, COc1cc(OC)c(OC)cc1/C=C/c1nc2ccccc2c(=O)n1-c1ccc(Br)c(C)c1 -5.3%, OC(Cc1ccc2ccccc2n1)c1ccc(Cl)c(Cl)c1 (stereo not given) -0.459%, COc1cc2nc(C#Cc3nc4cc(OC)c(OC)cc4[nH]3)[nH]c2cc1OC 0.338%, Cc1cc(NS(=O)(=O)c2ccc3oc(=O)c4ncn(C)c4c3c2)ccc1Br -20.5%, Clc1cccc[n+]1CCCC[n+]1ccccc1Cl -3.41%, O=C(C[n+]1ccncc1)c1ccc2c(c1)CCCC2 -7.56%, Cc1nc2nc(SCC(=O)N(Cc3ccccc3)C(C)C)nn2c(C)c1Cc1ccccc1Cl -4.58%, COc1ccc(N2CCN(c3nc(-c4ccccc4F)nc4ccccc34)CC2)cc1 1.44%, CCC(=O)N1CCc2cc(Br)cc(S(=O)(=O)CCC(=O)NCc3ccccc3OC)c21 0.639%, CCCCS(=O)(=O)c1oc(-c2cccs2)nc1S(=O)(=O)c1ccccc1 -18.8%, COC(=O)c1ccccc1NC(=O)c1cnn(-c2ccc(F)cc2)c1-n1cccc1 -4.09%, CN(C)c1ccc(/C=N\Nc2ccc([N+](=O)[O-])cc2[N+](=O)[O-])cc1Cl 3.64%, Cc1nn(CC(=O)N2CCN(c3cccc(C(F)(F)F)c3)CC2)c(=O)c2cc3sccc3n12 1.37%, COc1cc2c(=O)c(S(=O)(=O)c3ccc(C(C)C)cc3)cn(Cc3ccccc3C)c2cc1OC -1.18%, Cc1cccc(CNC(=O)c2cnc3sc(N4CCCCC4)nn3c2=O)c1 2.64%, CC(C)(C)C1CCC(NC(=O)c2cnn3c2NC(=C2CC2)C=C3C(F)F)CC1 (stereo not given) 2.17%, CCOc1ccc(N(CC)S(=O)(=O)N2CCCC(C(=O)NCc3ccc(Cl)cc3)C2)cc1 (stereo not given) 3.88%, CCCCn1c(CNC(=O)C23CC4CC(CC(C4)C2)C3)nnc1SCC(=O)Nc1ccc(C)cc1 -0.393%, COc1ccc(CCNC(=O)c2ccc(CSCc3ccc(C)cc3)o2)cc1OC 4.58%, Nc1nc(N)c(N=O)c(N)n1 -0.374%, CC1(C)Cc2ccccc2-c2c[nH]c(=O)n21 1.1%, COc1cc(OC)c(NC(=O)c2c3c(nn2C)-c2ccccc2SC3)cc1Cl 3.23%, CN(C)c1cccc2ccccc12 3.02%, Cc1ccc(C(=O)COC(=O)C(Cc2c[nH]c3ccccc23)NC(=O)c2ccc(Br)cc2)cc1 (stereo not given) 2.11%, CCOc1ccc(S(=O)(=O)c2cn(Cc3ccccc3)c3ccc(OCC)cc3c2=O)cc1 -5.11%, COc1cc(NC(=O)CN2CCN(S(=O)(=O)c3ccc(Br)cc3)CC2)cc(OC)c1 6.1%, COc1ccc(/C=C/c2ccnc3ccccc23)cc1OC -9.81%, Cc1ccc(Cl)cc1N1CCN(C(=O)c2cn(C)c3ccc(S(=O)(=O)N(C)C4CCCCC4)cc3c2=O)CC1 0.271%, CSc1n[nH]c(-c2ccco2)n1 -3.31%, O=C1NC(c2ccccc2)Oc2ccccc21 (stereo not given) 0.257%, O=C(Nc1ccc(Cl)cc1)c1cnn2c1NC(=C1CC1)C=C2C(F)F -0.955%, CCOc1ccccc1C(=O)NCc1ccc2c(c1)CCN2C(=O)c1ccc(F)cc1 0.357%, Cc1oc2c(c1C(=O)Nc1ccc(F)c(F)c1)C1=NCCN1C=N2 2.52%, O=S(=O)(c1cccc(C(F)(F)F)c1)N1CCN(c2nc(-c3cccs3)nc3ccccc23)CC1 0.472%, COc1ccc(C2/C=C\CN(Cc3ccco3)C(C)C(=O)N2Cc2ccc(F)cc2)cc1 (stereo not given) 3.73%, COC(=O)c1ccc(OC)c(Cn2c(=O)n(Cc3ccccc3)c(=O)c3c2c2cc(OC)ccc2n3C)c1 -5.74%, COc1cc(C)ccc1OCCSc1nc2ccc(NC(=O)c3ccc(C)cc3)cc2s1 -1.22%, CC1CCc2noc(NC(=O)c3ccc([N+](=O)[O-])cc3)c2C1 (stereo not given) -0.497%, CN(C)c1ccc(/C=C2\C=Cc3ccccc32)cc1Br -3.17%, Cc1ccc(C=O)cc1Cl 0.329%, CCCNC(=O)C1CCN(c2nc3ccc(C)cc3[nH]2)CC1 0.307%, COc1cccc(NC(=O)Cn2c(=O)cc(C)c3c(C)nn(-c4cccc(F)c4)c32)c1 0.977%, CCOC(=O)N1CCc2c(sc(NCc3cccc(F)c3)c2C(=O)Nc2ccccc2OCC)C1 -3.66%, O=C(c1cnn2c1NC(=C1CC1)C=C2C(F)F)N1CCc2ccccc2C1 2.57%, CCCN1C(=O)C(O)(CC(=O)c2ccc(CC)cc2)c2cc(Br)ccc21 (stereo not given) 4.05%
